Assay results reported in the supplement of paper PMC10849652.
Targets with a hit are over-represented here; the source holds about 7,900 in all. About 0.6% of all pairs of compound and target were hits. A number with no mark means an inactive call.

Tests used:
Assay in all cases: log2 fold change, soluble protein after heating vs DMSO (PISA); higher = thermal stabilisation; K562 cells, 10 uM, 30 min; active = over 0.2 and 3.5 SD of the protein, either way, in both replicates (recomputed)
[1] = compound: CC[C@@H]1C(=O)N(C)c2cnc(Nc3ccc(C(=O)NC4CCN(C)CC4)cc3OC)nc2N1C1CCCC1
In short: (§1)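 Soluble protein was quantified by TMTpro 16plex LC-MS/MS after channel sums were equalised. It was obtained as the supernatant after 21,000xg for 90 min from pooled aliquots of K562 cells (2×10^6 cells/mL, 10 μM compound, 30 min) heated for 3 min across 48°C-58°C and extracted in PBS with 0.5% NP-40 at 4°C. Thermal stability values are relative to control samples and come from duplicates. They are given as log2 fold changes.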

volasertib = compound: CC[C@@H]1C(=O)N(C)c2cnc(Nc3ccc(C(=O)N[C@H]4CC[C@H](N5CCN(CC6CC6)CC5)CC4)cc3OC)nc2N1C(C)C [volasertib]
In short: as §1

[2] = compound: CC[C@H](C)N1C=C(C2=C(C=C(C=C21)C3=CN=C(C=C3)N4CCNCC4)C(=O)NCC5=C(C=C(NC5=O)C)C)C
In short: as §1

epoxomicin = compound: CC[C@H](C)[C@@H](C(=O)N[C@@H]([C@@H](C)O)C(=O)N[C@@H](CC(C)C)C(=O)[C@]1(CO1)C)NC(=O)[C@H]([C@@H](C)CC)N(C)C(=O)C [epoxomicin]
In short: as §1

[3] = compound: CCn1c(C(=O)N(C2CC2)C2CC2)cc2c3c(ncn3C)c(Nc3cc(C)n(C)n3)nc21
In short: as §1

[4] = compound: CCn1cc(-c2ccnc3[nH]c(-c4cccc(CN(C)C)c4)cc23)c(-c2ccc(NC(=O)N(C)C)cc2)n1
In short: as §1

[5] = compound: CN(C)CC(=O)Nc1ccc2[nH]c(=O)c3ccccc3c2c1
In short: as §1

rosiglitazone = compound: CN(CCOC1=CC=C(C=C1)C[C@H]2C(=O)NC(=O)S2)C3=CC=CC=N3 (racemic) [rosiglitazone]
In short: as §1

[6] = compound: CN1C2=C(C3=C1C(=O)N(N=C3)CC4=CC(=CC=C4)N)SC(=C2)S(=O)C
In short: as §1

[7] = compound: CN1CCC(CNc2ccc3ncc(-c4cccc(OC(F)(F)F)c4)n3n2)CC1
In short: as §1

Chain of UniProt Q7Z2Z2 (Q7Z2Z2 whole entry, looked up): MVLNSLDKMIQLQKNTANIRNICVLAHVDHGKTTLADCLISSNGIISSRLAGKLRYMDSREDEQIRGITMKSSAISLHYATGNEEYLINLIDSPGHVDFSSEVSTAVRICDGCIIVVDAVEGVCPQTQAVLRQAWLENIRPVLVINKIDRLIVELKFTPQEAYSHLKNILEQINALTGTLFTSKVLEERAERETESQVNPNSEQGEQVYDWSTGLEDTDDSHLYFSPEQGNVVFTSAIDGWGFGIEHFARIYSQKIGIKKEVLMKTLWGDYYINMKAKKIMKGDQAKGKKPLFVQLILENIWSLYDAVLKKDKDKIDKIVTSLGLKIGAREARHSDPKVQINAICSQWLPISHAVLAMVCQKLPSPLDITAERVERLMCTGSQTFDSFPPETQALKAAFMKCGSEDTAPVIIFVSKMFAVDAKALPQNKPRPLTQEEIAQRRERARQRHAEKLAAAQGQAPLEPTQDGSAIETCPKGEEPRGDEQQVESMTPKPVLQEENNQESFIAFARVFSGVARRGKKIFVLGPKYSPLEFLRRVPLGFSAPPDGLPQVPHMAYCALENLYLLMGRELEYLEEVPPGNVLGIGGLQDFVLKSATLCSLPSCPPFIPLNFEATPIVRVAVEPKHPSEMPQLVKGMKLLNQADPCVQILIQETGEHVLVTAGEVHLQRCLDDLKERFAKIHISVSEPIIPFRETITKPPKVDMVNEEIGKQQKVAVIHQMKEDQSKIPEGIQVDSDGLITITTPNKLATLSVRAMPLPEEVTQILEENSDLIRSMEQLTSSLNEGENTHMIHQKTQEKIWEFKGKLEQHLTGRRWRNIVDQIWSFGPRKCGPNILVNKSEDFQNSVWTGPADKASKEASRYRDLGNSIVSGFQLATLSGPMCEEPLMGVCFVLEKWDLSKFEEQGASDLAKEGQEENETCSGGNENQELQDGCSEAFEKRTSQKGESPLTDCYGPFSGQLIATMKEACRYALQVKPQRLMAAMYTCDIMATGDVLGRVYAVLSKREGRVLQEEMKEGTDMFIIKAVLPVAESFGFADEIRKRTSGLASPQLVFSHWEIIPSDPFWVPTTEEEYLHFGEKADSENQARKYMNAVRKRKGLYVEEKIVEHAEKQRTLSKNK
Chain of UniProt Q9GZT9 (Q9GZT9 whole entry, looked up): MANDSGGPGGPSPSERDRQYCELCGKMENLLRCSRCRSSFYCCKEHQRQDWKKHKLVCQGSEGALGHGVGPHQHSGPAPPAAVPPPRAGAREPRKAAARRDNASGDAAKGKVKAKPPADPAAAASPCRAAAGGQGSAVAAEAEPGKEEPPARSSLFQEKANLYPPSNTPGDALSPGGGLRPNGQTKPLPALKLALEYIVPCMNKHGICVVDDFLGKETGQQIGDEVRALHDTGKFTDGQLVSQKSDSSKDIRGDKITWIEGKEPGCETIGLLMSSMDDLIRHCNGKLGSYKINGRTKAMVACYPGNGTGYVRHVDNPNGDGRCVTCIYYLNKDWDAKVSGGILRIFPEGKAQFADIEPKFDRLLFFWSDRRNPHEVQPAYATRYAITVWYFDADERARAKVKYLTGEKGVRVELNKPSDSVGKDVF
Chain of UniProt Q14118 (Q14118 whole entry, looked up): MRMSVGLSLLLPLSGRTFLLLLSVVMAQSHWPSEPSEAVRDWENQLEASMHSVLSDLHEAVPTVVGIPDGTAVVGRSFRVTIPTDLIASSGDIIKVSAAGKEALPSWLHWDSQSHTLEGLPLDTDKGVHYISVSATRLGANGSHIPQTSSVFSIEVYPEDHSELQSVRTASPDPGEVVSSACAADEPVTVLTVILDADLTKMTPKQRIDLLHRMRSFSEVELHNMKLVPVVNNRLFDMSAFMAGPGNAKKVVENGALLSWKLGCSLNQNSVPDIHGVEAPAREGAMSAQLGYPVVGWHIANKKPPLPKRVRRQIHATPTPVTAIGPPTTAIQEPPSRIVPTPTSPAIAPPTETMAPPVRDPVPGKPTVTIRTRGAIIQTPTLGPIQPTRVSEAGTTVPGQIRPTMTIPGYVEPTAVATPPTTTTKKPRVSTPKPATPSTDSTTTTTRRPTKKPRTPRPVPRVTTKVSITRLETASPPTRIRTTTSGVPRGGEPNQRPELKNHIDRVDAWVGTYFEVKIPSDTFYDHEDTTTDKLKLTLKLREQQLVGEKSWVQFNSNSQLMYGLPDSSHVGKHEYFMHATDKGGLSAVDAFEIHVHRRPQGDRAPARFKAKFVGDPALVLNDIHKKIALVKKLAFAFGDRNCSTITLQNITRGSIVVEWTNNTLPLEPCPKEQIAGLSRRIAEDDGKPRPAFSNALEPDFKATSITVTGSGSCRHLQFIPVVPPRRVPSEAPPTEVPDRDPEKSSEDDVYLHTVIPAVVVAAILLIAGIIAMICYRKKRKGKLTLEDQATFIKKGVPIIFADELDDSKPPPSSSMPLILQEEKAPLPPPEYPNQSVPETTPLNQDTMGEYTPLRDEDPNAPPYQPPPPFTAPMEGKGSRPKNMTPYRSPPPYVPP
Chain of UniProt Q96EV8 (Q96EV8 whole entry, looked up): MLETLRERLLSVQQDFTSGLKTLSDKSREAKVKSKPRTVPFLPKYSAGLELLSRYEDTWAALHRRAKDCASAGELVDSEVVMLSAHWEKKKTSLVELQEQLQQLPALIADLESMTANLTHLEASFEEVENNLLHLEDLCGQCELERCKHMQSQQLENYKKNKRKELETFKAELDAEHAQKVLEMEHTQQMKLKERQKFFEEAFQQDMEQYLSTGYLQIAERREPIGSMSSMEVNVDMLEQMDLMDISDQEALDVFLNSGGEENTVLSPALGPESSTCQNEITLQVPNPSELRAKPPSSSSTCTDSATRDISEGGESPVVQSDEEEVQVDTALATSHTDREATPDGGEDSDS
Chain of UniProt Q9H4H8 (Q9H4H8 whole entry, looked up): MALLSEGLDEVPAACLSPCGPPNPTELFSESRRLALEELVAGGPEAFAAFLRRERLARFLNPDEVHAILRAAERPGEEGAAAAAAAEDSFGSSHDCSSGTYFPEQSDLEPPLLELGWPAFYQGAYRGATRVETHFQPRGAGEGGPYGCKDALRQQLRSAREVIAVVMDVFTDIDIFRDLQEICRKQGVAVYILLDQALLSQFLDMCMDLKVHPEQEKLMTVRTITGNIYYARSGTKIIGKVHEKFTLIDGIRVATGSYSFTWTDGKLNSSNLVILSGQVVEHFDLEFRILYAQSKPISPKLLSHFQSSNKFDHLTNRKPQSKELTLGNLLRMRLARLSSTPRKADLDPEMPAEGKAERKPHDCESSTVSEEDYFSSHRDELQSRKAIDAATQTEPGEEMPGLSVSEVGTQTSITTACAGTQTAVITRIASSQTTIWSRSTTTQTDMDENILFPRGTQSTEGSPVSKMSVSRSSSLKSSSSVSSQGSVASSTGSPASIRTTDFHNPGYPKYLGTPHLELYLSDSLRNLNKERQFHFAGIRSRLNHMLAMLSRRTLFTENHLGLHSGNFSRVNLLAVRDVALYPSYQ
Chain of UniProt Q9UK59 (Q9UK59 whole entry, looked up): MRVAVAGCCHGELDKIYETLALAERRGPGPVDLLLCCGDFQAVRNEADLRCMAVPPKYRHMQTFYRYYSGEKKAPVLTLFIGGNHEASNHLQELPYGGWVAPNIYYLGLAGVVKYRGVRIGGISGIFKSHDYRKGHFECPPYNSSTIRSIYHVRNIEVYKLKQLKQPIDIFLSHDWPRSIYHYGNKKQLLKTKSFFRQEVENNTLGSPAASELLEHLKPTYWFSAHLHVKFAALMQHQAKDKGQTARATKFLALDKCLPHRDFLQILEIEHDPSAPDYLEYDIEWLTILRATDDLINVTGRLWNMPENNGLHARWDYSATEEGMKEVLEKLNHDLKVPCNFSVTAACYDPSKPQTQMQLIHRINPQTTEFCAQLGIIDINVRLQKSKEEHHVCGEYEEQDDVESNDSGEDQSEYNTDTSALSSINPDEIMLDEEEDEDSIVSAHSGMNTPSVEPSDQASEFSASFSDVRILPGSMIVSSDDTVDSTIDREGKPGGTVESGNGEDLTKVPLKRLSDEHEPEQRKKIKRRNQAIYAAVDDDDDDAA
Chain of UniProt O60231 (O60231 whole entry, looked up): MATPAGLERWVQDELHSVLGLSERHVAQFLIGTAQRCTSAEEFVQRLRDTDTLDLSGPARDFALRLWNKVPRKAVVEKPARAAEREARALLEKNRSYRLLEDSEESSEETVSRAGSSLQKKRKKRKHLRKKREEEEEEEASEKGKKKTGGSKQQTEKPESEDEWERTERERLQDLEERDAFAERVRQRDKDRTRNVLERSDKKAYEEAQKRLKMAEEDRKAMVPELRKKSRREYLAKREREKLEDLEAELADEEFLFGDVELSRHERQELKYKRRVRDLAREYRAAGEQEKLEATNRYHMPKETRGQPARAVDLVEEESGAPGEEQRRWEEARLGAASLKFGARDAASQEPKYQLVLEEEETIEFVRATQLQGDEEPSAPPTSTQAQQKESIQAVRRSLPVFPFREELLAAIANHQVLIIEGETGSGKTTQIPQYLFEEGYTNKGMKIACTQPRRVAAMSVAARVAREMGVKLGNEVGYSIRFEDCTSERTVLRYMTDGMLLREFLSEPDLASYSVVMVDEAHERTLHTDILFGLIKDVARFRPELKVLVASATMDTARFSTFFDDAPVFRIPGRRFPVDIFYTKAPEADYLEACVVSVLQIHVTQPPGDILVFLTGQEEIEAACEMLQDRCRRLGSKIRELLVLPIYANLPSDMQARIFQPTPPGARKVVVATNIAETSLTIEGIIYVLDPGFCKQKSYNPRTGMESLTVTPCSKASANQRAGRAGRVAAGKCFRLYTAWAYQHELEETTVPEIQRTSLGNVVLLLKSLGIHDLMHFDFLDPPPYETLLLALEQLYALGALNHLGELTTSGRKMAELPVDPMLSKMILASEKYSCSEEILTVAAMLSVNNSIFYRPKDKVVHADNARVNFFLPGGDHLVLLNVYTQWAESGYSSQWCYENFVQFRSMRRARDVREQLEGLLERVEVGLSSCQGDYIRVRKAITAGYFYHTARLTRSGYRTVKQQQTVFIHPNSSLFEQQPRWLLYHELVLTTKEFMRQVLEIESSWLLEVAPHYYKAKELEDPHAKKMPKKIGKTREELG

Target	log2 fold change [1]	log2 fold change (volasertib)	log2 fold change [2]	log2 fold change (epoxomicin)	log2 fold change [3]	log2 fold change [4]	log2 fold change [5]	log2 fold change (rosiglitazone)	log2 fold change [6]	log2 fold change [7]
EPHX2 (UniProt P34913)	0.098	0.117	-0.019	-0.012	-0.002	-0.032	-0.015	0.033	0.066	0.091
DDX46 (UniProt Q7L014)	-0.259	-0.275	0.087	0.192	-0.211	-0.129	0.133	0.106	-0.066	0.087
ECPAS (UniProt Q5VYK3)	-0.188	-0.602 (active)	0.093	0.614 (active)	-0.097	-0.029	0.079	0.041	0.026	-0.143
FAF2 (UniProt Q96CS3)	-0.095	-0.322 (active)	0.002	-0.046	0.006	0.018	0.037	0.029	0.016	-0.069
EEF1B2 (UniProt P24534)	-0.171	-0.343 (active)	0.056	-0.034	-0.015	0.007	0.016	0.008	0.03	-0.065
DCAF6 isoform 3 (UniProt Q58WW2)	0.077	0.05	-0.064	0.025	0.013	-0.03	-0.035	0.006	0.006	0.004
EGLN1 (UniProt Q9GZT9)	0.117	-0.001	0.048	0.078	-0.011	-0.004	0.007	0.035	-0.006	-0.052
FAM207A (UniProt Q9NSI2)	-0.085	-0.165	0.044	-0.024	0.025	0.023	0.05	0.146	0.168	0.418 (active)
ESS2 (UniProt Q96DF8)	-0.025	-0.245 (active)	-0.077	-0.012	0.026	0.036	-0.032	-0.008	0.024	-0.012
DHRS7B (UniProt Q6IAN0)	-0.079	-0.147	-0.043	-0.106	0.004	0.059	-0.002	0.021	-0.122	0.538 (active)
DAG1 (UniProt Q14118)	0.149	0.048	-0.008	0.023	-0.039	-0.044	0.012	-0.007	-0.075	0.243 (active)
DCAF13 (UniProt Q9NV06)	0.134	0.26	0.03	-0.24	0.038	0.132	-0.166	-0.112	0.195	0.136
FAM117A (UniProt Q9C073)	0.001	0.129	0.071	0.091	0.006	-0.025	0.028	0.015	-0.008	-0.182
DFFB (UniProt O76075)	0.049	0.036	0.104	0.039	-0.057	0.028	-0.036	0	-0.074	-0.01
FAM83D (UniProt Q9H4H8)	-0.097	-0.139	0	-0.082	-0.074	-0.115	0.085	0.081	0.006	0.042
DYRK1A isoform 2 (UniProt Q13627)	0.015	-0.005	0.104	0.048	-0.012	-0.05	0.014	0.036	-0.024	-0.086
DNAJB1 (UniProt P25685)	0.011	-0.222 (active)	0.064	-0.041	-0.022	-0.026	-0.01	0.02	-0.064	-0.042
EIF3J (UniProt O75822)	-0.061	0.005	0.011	0.055	0	0.001	-0.008	0.019	-0.061	0.226
EFL1 (UniProt Q7Z2Z2)	-0.024	-0.245 (active)	0.014	0.008	-0.008	-0.006	0.025	0.019	-0.037	-0.091
DTNBP1 (UniProt Q96EV8)	-0.017	0.009	-0.002	0.048	0.026	-0.086	-0.009	0.016	-0.028	0.01
CUX1 isoform 3 (UniProt P39880)	0.008	-0.153	0.036	0.027	-0.041	-0.008	-0.019	0.125	0.004	-0.123
DUS2 (UniProt Q9NX74)	-0.052	-0.242	0.037	0.059	-0.059	-0.029	0.055	0.063	0.115	-0.02
DCAF10 (UniProt Q5QP82)	-0.003	0.029	-0.038	-0.102	-0.049	-0.018	-0.043	-0.015	-0.026	0.022
EIF2S3 (UniProt P41091)	0.076	0.073	0.026	-0.144	0.009	0.055	-0.034	-0.02	0.068	0.049
DMXL1 (UniProt Q9Y485)	-0.119	-0.241	0.029	0.026	-0.044	0.072	0.012	-0.032	0.01	-0.276 (active)
DPYSL2 (UniProt Q16555)	0.055	-0.037	0.014	0.129	-0.071	-0.073	0.11	0.039	-0.058	-0.067
DHX16 (UniProt O60231)	-0.032	-0.158	0.032	0.051	-0.05	-0.054	-0.025	0.031	-0.033	-0.012
EED, A0A5F9ZI63	-0.052	-0.055	-0.159	-0.032	-0.001	0.068	-0.099	0.054	0.045	0.209
DBR1 (UniProt Q9UK59)	0.037	0	0.008	-0.018	-0.017	0.015	-0.019	-0.002	-0.034	0.015
FAM3A (UniProt P98173)	0.024	-0.11	-0.02	0.029	0.085	0.066	0.019	0.101	-0.023	-0.128
